Measured values from the supplement of paper PMC9262897, “Low-cost anti-mycobacterial drug discovery using engineered E. coli” (Nature Communications, 2022).
Where a name gives a salt, the structure may show the parent alone. ± gives the standard deviation of the averaged measurements.

What follows are compounds tested on E. coli TESEC Mtb Asd (assay: growth (OD600 after 10 h); higher = more growth (less inhibition)). Conditions: arabinose induction (level): Low; compound 0.1 mM; raw OD600 reference: median of DMSO wells 0.417, cell-free background 0.041.
Method: (§1)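 TESEC E. coli strains in which the native enzyme is deleted and replaced by arabinose-inducible Mtb Asd, DapB, CysH or TrpD, each grown in its selective medium. Strains were screened against the Prestwick library at 0.1 mM and 1% DMSO in 384-well format at low and high arabinose induction. Growth is read as OD600 after 10 h in triplicate.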

Row | Structure (SMILES) | growth
1 | COc1ccc([C@@H]2Sc3ccccc3N(CCN(C)C)C(=O)[C@@H]2OC(C)=O)cc1 [Diltiazem hydrochloride] | 0.434 ± 0.098
2 | CC(=O)N[C@@H](CC(=O)N[C@@H](CCC(=O)O)C(=O)O)C(=O)O [Spaglumic acid] | 0.426 ± 0.026
3 | Cc1ccnc(NS(=O)(=O)c2ccc(N)cc2)n1 [Sulfamerazine] | 0.4484 ± 0.0033
4 | N=c1nc(N2CCCCC2)cc(N)n1O [Minoxidil] | 0.384 ± 0.054
5 | COc1ccc2c(c1)c(CC(=O)O)c(C)n2C(=O)c1ccc(Cl)cc1 [Indomethacin] | 0.196 ± 0.036
6 | CN1CC2c3ccccc3Oc3ccc(Cl)cc3C2C1 (stereo unspecified) [Asenapine maleate] | 0.295 ± 0.017

Each compound was assayed on E. coli TESEC Mtb DapB in the same assay as above. Conditions: arabinose induction (level): High; compound 0.1 mM; raw OD600 reference: median of DMSO wells […], cell-free background 0.041.
Method: as §1

Row | Structure (SMILES) | growth
7 | CN1CCCC(n2nc(Cc3ccc(Cl)cc3)c3ccccc3c2=O)CC1 (stereo unspecified) [Azelastine HCl] | 0.169 ± 0.0087
8 | COC(=O)Nc1nc2ccc(SC(C)C)cc2[nH]1 [Methiazole] | 0.204 ± 0.019
9 | CCCCNC(=O)NS(=O)(=O)c1ccc(C)cc1 [Tolbutamide] | 0.187 ± 0.021
10 | CS(=O)(=O)OCCCCOS(C)(=O)=O [Busulfan] | 0.209 ± 0.0074
11 | Fc1ccc([C@@H]2CCNC[C@H]2COc2ccc3c(c2)OCO3)cc1 [Paroxetine Hydrochloride] | 0.172 ± 0.027
12 | CC1(C)O[C@@H]2C[C@H]3[C@@H]4C[C@H](F)C5=CC(=O)C=C[C@]5(C)[C@H]4[C@@H](O)C[C@]3(C)[C@]2(C(=O)CO)O1 [Flunisolide] | 0.214 ± 0.021
13 | CNCCc1ccccn1 [Betahistine mesylate] | 0.217 ± 0.025
14 | CC(C(=O)O)c1ccc(C(=O)c2cccs2)cc1 (stereo unspecified) [Suprofen] | 0.213 ± 0.0048
15 | CCCCCCCCNC(C)C(O)c1ccc(SC(C)C)cc1 (stereo unspecified) [Suloctidil] | 0.153 ± 0.023
16 | CCCc1cc(C(N)=S)ccn1 [Prothionamide] | 0.208 ± 0.013
17 | CCC[C@@H]1C[C@@H](C(=O)N[C@@H]([C@H]2O[C@H](SC)[C@H](O)[C@@H](O)[C@H]2O)[C@@H](C)O)N(C)C1 [Lincomycin hydrochloride] | 0.172 ± 0.03
18 | C[C@]12CC[C@@H]3c4ccc(O)cc4C[C@@H](CCCCCCCCC[S+]([O-])CCCC(F)(F)C(F)(F)F)[C@H]3[C@@H]1CC[C@@H]2O (stereo partly specified) [Fulvestrant] | 0.212 ± 0.0092
19 | CN(C)CCCSC(=N)N [Dimaprit dihydrochloride] | 0.196 ± 0.006
20 | CN1CCN(c2c(F)cc3c(=O)c(C(=O)O)cn4c3c2SCC4)CC1 [Rufloxacin] | 0.0507 ± 0.00094
21 | CC(=O)OCC(=O)[C@@]1(OC(C)=O)[C@@H](C)C[C@H]2[C@@H]3C[C@H](F)C4=CC(=O)C=C[C@]4(C)[C@@]3(F)[C@@H](O)C[C@@]21C [Diflorasone Diacetate] | 0.198 ± 0.03
22 | CS(=O)(=O)c1ccc([C@@H](O)[C@@H](CO)NC(=O)C(Cl)Cl)cc1 [Thiamphenicol] | 0.0792 ± 0.0018
23 | CSc1nc2cc(Cl)c(Oc3cccc(Cl)c3Cl)cc2[nH]1 [Triclabendazole] | 0.0562 ± 0.0033
24 | CC(C)(CO)C(O)C(=O)NCCCO (stereo unspecified) [Panthenol (D)] | 0.185 ± 0.0037
25 | Cc1onc(-c2ccccc2Cl)c1C(=O)N[C@@H]1C(=O)N2[C@@H]1SC(C)(C)[C@@H]2C(=O)O [Cloxacillin sodium salt] | 0.162 ± 0.01
26 | OCCN(CCO)c1nc(N2CCCCC2)c2nc(N(CCO)CCO)nc(N3CCCCC3)c2n1 [Dipyridamole] | 0.195 ± 0.035

Row | Structure (SMILES) | growth
27 | CN(C)CCN(Cc1ccc(Cl)cc1)c1ccccn1 [Chloropyramine hydrochloride] | 0.185 ± 0.02
28 | CCCCOC(=O)c1ccc(N)cc1 [Butamben] | 0.23 ± 0.086
29 | Nc1c(Br)cc(Br)cc1CN[C@H]1CC[C@H](O)CC1 [Ambroxol hydrochloride] | 0.204 ± 0.015
30 | C[C@]12CC[C@@H]3c4ccc(OS(=O)(=O)O)cc4CC[C@H]3[C@@H]1CCC2=O [Estropipate] | 0.194 ± 0.016
31 | CC(NCCC(c1ccccc1)c1ccccc1)c1ccccc1 (stereo unspecified) [Fendiline hydrochloride] | 0.0461 ± 0.00056
32 | C[C@@H]1C[C@H]2[C@@H]3C[C@H](F)C4=CC(=O)C=C[C@]4(C)[C@@]3(F)[C@@H](O)C[C@]2(C)[C@@]1(O)C(=O)COC(=O)C(C)(C)C [Flumethasone pivalate] | 0.2 ± 0.0088
33 | COc1cc(C(=O)NC2CCCNC2)cc(OC)c1OC (stereo unspecified) [Troxipide] | 0.19 ± 0.012
34 | COCCc1ccc(OCC(O)CNC(C)C)cc1 (racemic) [Metoprolol-(+,-) (+)-tartrate salt] | 0.214 ± 0.031
35 | CC(Oc1c(Cl)cccc1Cl)C1=NCCN1 (stereo unspecified) [Lofexidine] | 0.205 ± 0.013
36 | N#CC(c1ccc(Cl)cc1)c1c(Cl)cc(-n2ncc(=O)[nH]c2=O)cc1Cl (stereo unspecified) [Diclazuril] | 0.0518 ± 0.0015
37 | Cc1cc(C(C)(C)CC(C)(C)C)ccc1OCCOCC[N+](C)(C)Cc1ccccc1 [Methyl benzethonium chloride] | 0.0545 ± 0.0014
38 | CC(=O)CC(c1ccc([N+](=O)[O-])cc1)c1c(O)c2ccccc2oc1=O (stereo unspecified) [Acenocoumarol] | 0.175 ± 0.015
39 | COCC1=C(C(=O)OC(C)OC(=O)OC(C)C)N2C(=O)[C@@H](NC(=O)/C(=N\OC)c3csc(N)n3)[C@H]2SC1 (stereo partly specified) [Cefpodoxime proxetil] | 0.202 ± 0.05
40 | CC(=O)OCC(=O)[C@@]12OC(C)(C)O[C@@H]1C[C@H]1[C@@H]3C[C@H](F)C4=CC(=O)C=C[C@]4(C)[C@@]3(F)[C@@H](O)C[C@@]12C [Fluocinonide] | 0.222 ± 0.013
41 | COc1ccc([C@@H]2Sc3ccccc3N(CCN(C)C)C(=O)[C@@H]2OC(C)=O)cc1 [Diltiazem hydrochloride] | 0.184 ± 0.035
42 | CC(=O)N[C@@H](CC(=O)N[C@@H](CCC(=O)O)C(=O)O)C(=O)O [Spaglumic acid] | 0.211 ± 0.021
43 | Cc1ccnc(NS(=O)(=O)c2ccc(N)cc2)n1 [Sulfamerazine] | 0.21 ± 0.0031
44 | N=c1nc(N2CCCCC2)cc(N)n1O [Minoxidil] | 0.18 ± 0.0054
45 | COc1ccc2c(c1)c(CC(=O)O)c(C)n2C(=O)c1ccc(Cl)cc1 [Indomethacin] | 0.156 ± 0.0079
46 | CN1CC2c3ccccc3Oc3ccc(Cl)cc3C2C1 (stereo unspecified) [Asenapine maleate] | 0.213 ± 0.0042
